Records with an inconclusive call do not appear. Unmarked numbers belong to inactive results. The source made the active and inactive calls. Calls follow the shape of the dose curve; as a rule, active = well fitted inhibition curve with a large enough effect; inconclusive = small, poorly fitted or top-dose-only effect; inactive = flat fitted curve, though single readings scatter.
Potency is read from the fitted curve at half-maximal effect.

The assay can be described thus: BET inhibitor-based combinations targeting novel dependencies in MECOM-rearranged (r) AML: AML-191 cell line (AID 2202236; also: nearly all actives have a fitted effect of over 35% in size;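 as to viability (% of control): plate controls were vehicle wells for no effect and wells without cells for full effect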). To be noted: AML-191 viability, CellTiter-Glo luminescence, 48 h; series mostly up to 46 µM; viability (% of control): at the top concentration. The method in brief:
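Readout: CellTiter-Glo luminescence. Exposure: 48 h, 11 concentrations, 500 cells/well. Metric: AUC and within-line Z-AUC after DMSO/empty-well normalization.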
For the compound `O=C(Nc1ncc(SCCN2CCCC2)s1)[C@]1(c2ccc(S(=O)(=O)C3CC3)cc2)C[C@H]1C1CCCCC1`, the Potency was 18.6 µM (active).
With `COc1ccc(-c2oc3ncnc(N)c3c2-c2ccc(NC(=O)Nc3cc(C(F)(F)F)ccc3F)cc2)cc1`, the Potency is 8.33 µM (active).
With `C=C[C@@H]1CN2CCC1C[C@H]2[C@H](O)c1ccnc2ccc(OC)cc12` (stereo partly specified), the “viability (% of control)” value is 88%.
On to `COc1cc(C(=O)NC(N)=Nc2ccc(C)c(NC(=O)c3ccc(-c4ccccc4)cc3)c2)cc(OC)c1OC`, for which the Potency is 18.6 µM (active).
Same read-out and setting: the figure for `COc1ccc2c(c1)c(C1=C(c3c[nH]c4ccccc34)C(=O)NC1=O)cn2CCCN(C)C` is 23.5 µM (active); for `C=CCN(/C=C1\C(=O)O[C@@H](COC)[C@]2(C)C1=C(O)C(=O)C1=C2[C@@H](OC(C)=O)C[C@]2(C)C(=O)CC[C@H]12)CC=C` it is 20.9 µM (active).
`NS(=O)(=O)Oc1ccc2c3c(c(=O)oc2c1)CCCCC3`: the “viability (% of control)” value was 103%.
On the same count and under the same terms, the figure for `CO[C@H]1/C=C/O[C@@]2(C)Oc3c(C)c(O)c4c(O)c(c5c(nc6cc(C)ccn65)c4c3C2=O)NC(=O)/C(C)=C\C=C\[C@H](C)[C@H](O)[C@@H](C)[C@@H](O)[C@@H](C)[C@H](OC(C)=O)[C@@H]1C` is 95.6%.
For the compound `CCN(CC)C(=S)SSC(=S)N(CC)CC`, the Potency was 0.296 µM (active).
In the case of `CCOC(=O)N[C@@H]1CC[C@@H]2[C@@H](C1)C[C@H]1C(=O)O[C@H](C)[C@H]1[C@H]2/C=C/c1ccc(-c2cccc(F)c2)cn1`, the “viability (% of control)” value is 97.6%.
As to `COc1cc(N2CCN(C)CC2)ccc1Nc1ncc2c(n1)N(C)c1ccccc1C(=O)N2`, the Potency was 26.3 µM (active).

(Values after PubChem BioAssay (NCATS).)
